# Data as given in PubChem BioAssay (NCATS).
# Inconclusive results are not listed. Active and inactive are the calls of the source. Unless noted, calls follow the shape of the dose curve; as a rule, active = well fitted curve in the direction sought with a large enough effect; inconclusive = small, poorly fitted or top-dose-only effect, or another doubt; inactive = no such curve, though single readings can be large; an effect the other way counts as inactive or inconclusive.
# What was measured:
# Furin (Homo sapiens) = Furin (Homo sapiens) (UniProt P09958); assay: Furin counterscreen qHTS for Zika virus inhibitors (AID 1347149); also: nearly all actives have a fitted effect of over 70% in size; also: potency is read from the fitted curve at half-maximal effect;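 as to activity change, negative = inhibition: purified recombinant full-length human furin enzyme at 5 nM; fluorescence gain from furin cutting a BOC-RVRR-AMC peptide substrate over 15 min; top concentration of the series differs between compounds; plate controls were no-inhibitor control for no effect and no-enzyme control for full effect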
# Method in brief: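 Counterscreen measures cleavage of 2 microM BOC-RVRR-AMC, below its ~15 microM Km, by 5 nM full-length human furin at pH 7.0 after a 15-min compound preincubation. Inhibition derives from the 15-min fluorescence increase at 37C.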
# [1] = Confirmatory screen GU Rhodamine qHTS for Zika virus inhibitors qHTS (AID 1347157); also: nearly all actives have a fitted effect of over 70% in size; also: potency is read from the fitted curve at half-maximal effect;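 as to activity change, negative = inhibition: plate controls were no-inhibitor wells for no effect and no-enzyme wells for full effect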
# Method in brief: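 Compounds, tested up to 114 microM, were incubated for 15 minutes with 25 nM unlinked NS2B-NS3 protease at pH 8.0. Cleavage of 1.5 microM Rhodamine110 substrate was then followed by fluorescence for 15 minutes.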
# [2] = Confirmatory screen NINDS Rhodamine qHTS for Zika virus inhibitors (AID 1347161); also: nearly all actives have a fitted effect of over 60% in size; also: potency is read from the fitted curve at half-maximal effect;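 as to activity change, negative = inhibition: purified Zika NS2B-NS3 protease with linked NS2B cofactor domain and Rhodamine110 peptide substrate; plate controls were no-inhibitor control for no effect and no-enzyme control for full effect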
# Method in brief: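 Purified NS2B-NS3 protease with the NS2B hydrophilic domain joined by a flexible linker (25 nM) in 10 mM Tris-HCl pH 8.0, 0.01% Tween 20, preincubated 15 min at RT with compound; Rhodamine110 peptide substrate 1.5 µM; fluorescence change over 15 min; 4-parameter Hill fit.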
# [3] = target: Tyrosyl-DNA phosphodiesterase 1 (Homo sapiens) (UniProt Q9NUW8); assay: Confirmation Assay for Inhibitors of Tyrosyl-DNA Phosphodiesterase (TDP1) (AID 489007); details: recombinant human TDP1 enzymatic activity, dose-response; also: potency is read from the fitted curve at half-maximal effect; nearly all actives have a fitted effect of over 40% in size
# Method in brief: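 Loss of AlphaScreen signal reports Tdp1 cleavage of a dual-labelled DNA substrate. Conditions: 1 nM E. coli-derived enzyme, 15 nM substrate, 15 min compound preincubation, 5 min reaction, 10 min bead incubation, all at room temperature.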
# [4] = ZIKV-mCherry secondary qHTS for Zika virus inhibitors (AID 1347158); also: top concentration of the series differs between compounds
# Method in brief: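 This orthogonal imaging screen measured ZIKV-mCherry infection of Vero cells exposed to compound, MOI 1, 48-72 h. Percent infection came from segmented nuclei scored mCherry-positive above 3 SD of negative controls.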
# [5] = tested on: Zika virus NS2B-NS3 protease (linked); assay: 384 well plate NINDS AMC confirmatory qHTS for Zika virus inhibitors (AID 1347163); also: nearly all actives have a fitted effect of over 50% in size; also: potency is read from the fitted curve at half-maximal effect;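 as to activity change, negative = inhibition: linked protease at 5 30 or 60 nM final depending on run; fluorescence of AMC released from Ac-VKTGKR-AMC peptide cleaved by the protease; top concentration of the series differs between compounds; 0% = no-inhibitor control and -100% = no-enzyme control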
# Method in brief: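 Enzyme (5, 30 or 60 nM final) first met test compounds for ~15 min. The AMC-tagged peptide Ac-VKTGKR-AMC followed at 30 microM. Fluorescence was then recorded at 25 min and scaled against no-enzyme and no-inhibitor wells.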
# [6] = Tertiary RLuc qRT-PCR qHTS assay for Zika virus inhibitors (AID 1347169); also: top concentration of the series differs between compounds; % is scaled to controls: 0 for no effect and ±100 for the full control effect; nearly all actives have a fitted effect of over 55% in size
# Method in brief: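 Vero cells (1,000/well) infected with recombinant ZIKV-RLuc (Cambodian) at MOI 1-2 after compound addition, 48-72 hrs at 37 degrees C. Live-cell Renilla luciferase substrate added; luminescence read after 1-1.5 hrs.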
# [7] = target: N-terminal Xaa-Pro-Lys N-methyltransferase 1 (Homo sapiens) (UniProt Q9BV86); assay: Confirmatory qHTS for Inhibitors of N-terminal methyltransferase 1 (NTMT1): MTaseGlo Assay (AID 1645874);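 also: luminescence from SAH made as NTMT1 methylates SPKRIA peptide using SAM; 0% = DMSO control and -100% = no-enzyme control; nearly all actives have a fitted effect of over 65% in size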
# Method in brief: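 Room-temperature NTMT1 reaction, 30 min, with 100 uM SAM and 1 uM SPKRIA substrate; enzyme 125 nM. Read-out: MTase-Glo luminescence, normalized to no-enzyme and DMSO controls.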
# [8] = target: Rap guanine nucleotide exchange factor 4 (Homo sapiens) (UniProt Q8WZA2); assay: Confirmatory qHTS for agonist of cAMP-regulated guanine nucleotide exchange factor 4 (EPAC2) (AID 1645884);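 also: nucleotide exchange releases bodipy-GDP from Rap1 and this lowers its fluorescence; % is scaled to controls: 0 for no effect and ±100 for the full control effect; nearly all actives have a fitted effect of over 65% in size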
# [9] = target: Rap guanine nucleotide exchange factor 4 (Homo sapiens) (UniProt Q8WZA2); assay: Confirmatory qHTS for antagonist of cAMP-regulated guanine nucleotide exchange factor 4 (EPAC2) (AID 1645885); also: % is scaled to controls: 0 for no effect and ±100 for the full control effect; nearly all actives have a fitted effect of over 25% in size
# [10] = target: Rap guanine nucleotide exchange factor 3 (Homo sapiens) (UniProt O95398); assay: Counterscreen qHTS for antagonist of cAMP-regulated guanine nucleotide exchange factor 3 (EPAC1) (AID 1645888);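 also: fluorescence loss as bound BODIPY-GDP is released from Rap1B; % of control where 0% means no effect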
# Method in brief: (§1)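 Rap1B–BODIPY-GDP (250 nM) with 50 uM GDP; compounds pin-transferred to 9.74 nM–152 uM final (activator) or from 7.32 nM upwards (inhibitor). Fluorescence Ex/Em 480/540 nm read at 5 and 30 min, then after adding cAMP or buffer, at room temperature.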
# [11] = target: Rap guanine nucleotide exchange factor 3 (Homo sapiens) (UniProt O95398); assay: Counterscreen qHTS for agonist of cAMP-regulated guanine nucleotide exchange factor 3 (EPAC1) (AID 1645889); also: potency is read from the fitted curve at half-maximal effect; nearly all actives have a fitted effect of over 40% in size
# Method in brief: as §1
# [12] = tested on: Zika virus NS2B-NS3 protease (linked construct); assay: 384 well plate NINDS Rhodamine confirmatory qHTS for Zika virus inhibitors (AID 1347164);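 also: fluorescence from protease cleavage of Ac-LKRR-rhodamine 110 substrate; potency is read from the fitted curve at half-maximal effect; nearly all actives have a fitted effect of over 65% in size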
# Method in brief: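 Linked NS2B-NS3 protease (final 5, 30 or 60 nM) preincubated ~15 minutes with compounds, then 10 microM Ac-LKRR-Rhodamine 110 added. Fluorescence (485/538 nm) read after 25 minutes at room temperature, normalized to no-enzyme and no-inhibitor controls.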
# [13] = target: Cytochrome P450 3A4 (Homo sapiens) (UniProt P08684); assay: qHTS Assay for Activators of Cytochrome P450 3A4 (AID 885); also: nearly all actives have a fitted effect of over 65% in size
# Method in brief: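 Using 20nM recombinant human CYP3A4 in potassium phosphate (200mM), substrate Luciferin-PPXE at 25uM, luminescent luciferin detection followed a 60-min RT NADPH reaction; data scaled to 57 uM ketoconazole.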
# [14] = qHTS Assay for Lipid Storage Modulators (AID 1519; calls by dose curve; as to activity change, negative = inhibition: % is scaled to controls: 0 for no effect and ±100 for the full control effect); details: Drosophila S3 cells, BODIPY lipid droplet/cell ratio, laser cytometry, cells loaded with oleic acid; for activity change, negative = inhibition: at 57.5 µM (top of the series)
# Method in brief: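 Cells seeded at 5,000 per well were treated with compounds over a concentration series and loaded with oleic acid (400 uM, as added). Lipid droplet fluorescence (488 nm excitation, 500-530 nm channel) was read by laser-scanning cytometry and normalized to 20 uM Triacsin C.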
# [15] = Confirmation and Secondary Assay for Modulators of Hemoglobin Beta Chain Splicing at IVS2 654 locus (AID 910);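 also: HeLa cells stably carrying EGFP split by mutant beta-globin IVS2-654 intron; % of control where 0% means no effect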
# Method in brief: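 HeLa cells stably expressing EGFP interrupted by β-globin IVS2-654 intron, seeded overnight in Opti-MEM/2% FCS, then treated 2 days at 37 °C. Restored splicing read as total peak GFP intensity per well by laser scanning cytometry (488 nm excitation, 500–520 nm emission); 500 nM antisense PNA as control.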
# [16] = Confirmation and Secondary Assay for Modulators of Hemoglobin Beta Chain Splicing at IVS2 705 locus (AID 930);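 also: HeLa cells stably expressing the EGFP-705 splicing reporter; GFP fluorescence per well restored by corrected splicing of the IVS2-705 intron in EGFP; % of control where 0% means no effect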
# Method in brief: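 Read-out: total peak GFP fluorescence per well (488 nm excitation, 500-520 nm emission) by laser-scanning cytometry. Cells: HeLa EGFP-705 splicing reporter, 2 days compound exposure in Optimem/2% FCS.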
# [17] = measured here: cell count channel max response
# [18] = measured here: lipid channel max response
# Sequence of Furin (Homo sapiens) (P09958 whole entry, looked up): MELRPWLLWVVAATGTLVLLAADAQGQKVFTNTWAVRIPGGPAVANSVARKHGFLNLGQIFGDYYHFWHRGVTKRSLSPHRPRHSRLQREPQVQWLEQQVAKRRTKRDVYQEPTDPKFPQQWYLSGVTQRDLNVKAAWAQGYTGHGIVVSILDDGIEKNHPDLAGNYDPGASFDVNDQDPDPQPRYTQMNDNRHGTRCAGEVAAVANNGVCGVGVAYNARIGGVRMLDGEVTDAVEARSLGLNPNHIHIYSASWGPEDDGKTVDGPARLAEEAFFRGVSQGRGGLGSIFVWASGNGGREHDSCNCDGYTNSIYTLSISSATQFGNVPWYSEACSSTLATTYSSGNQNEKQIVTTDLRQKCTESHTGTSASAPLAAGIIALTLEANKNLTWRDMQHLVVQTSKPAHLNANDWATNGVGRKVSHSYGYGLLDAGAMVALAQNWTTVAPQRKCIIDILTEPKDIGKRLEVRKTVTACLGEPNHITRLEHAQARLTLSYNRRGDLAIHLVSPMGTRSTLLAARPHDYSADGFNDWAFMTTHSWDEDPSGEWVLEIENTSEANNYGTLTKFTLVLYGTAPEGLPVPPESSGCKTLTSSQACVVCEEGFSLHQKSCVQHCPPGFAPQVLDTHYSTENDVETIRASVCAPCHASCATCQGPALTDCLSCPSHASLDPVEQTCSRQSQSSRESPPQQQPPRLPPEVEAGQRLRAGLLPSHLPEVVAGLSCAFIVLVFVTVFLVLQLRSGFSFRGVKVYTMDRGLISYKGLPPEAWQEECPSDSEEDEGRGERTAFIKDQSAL
# Sequence of Rap guanine nucleotide exchange factor 4 (Homo sapiens) (Q8WZA2 whole entry, looked up): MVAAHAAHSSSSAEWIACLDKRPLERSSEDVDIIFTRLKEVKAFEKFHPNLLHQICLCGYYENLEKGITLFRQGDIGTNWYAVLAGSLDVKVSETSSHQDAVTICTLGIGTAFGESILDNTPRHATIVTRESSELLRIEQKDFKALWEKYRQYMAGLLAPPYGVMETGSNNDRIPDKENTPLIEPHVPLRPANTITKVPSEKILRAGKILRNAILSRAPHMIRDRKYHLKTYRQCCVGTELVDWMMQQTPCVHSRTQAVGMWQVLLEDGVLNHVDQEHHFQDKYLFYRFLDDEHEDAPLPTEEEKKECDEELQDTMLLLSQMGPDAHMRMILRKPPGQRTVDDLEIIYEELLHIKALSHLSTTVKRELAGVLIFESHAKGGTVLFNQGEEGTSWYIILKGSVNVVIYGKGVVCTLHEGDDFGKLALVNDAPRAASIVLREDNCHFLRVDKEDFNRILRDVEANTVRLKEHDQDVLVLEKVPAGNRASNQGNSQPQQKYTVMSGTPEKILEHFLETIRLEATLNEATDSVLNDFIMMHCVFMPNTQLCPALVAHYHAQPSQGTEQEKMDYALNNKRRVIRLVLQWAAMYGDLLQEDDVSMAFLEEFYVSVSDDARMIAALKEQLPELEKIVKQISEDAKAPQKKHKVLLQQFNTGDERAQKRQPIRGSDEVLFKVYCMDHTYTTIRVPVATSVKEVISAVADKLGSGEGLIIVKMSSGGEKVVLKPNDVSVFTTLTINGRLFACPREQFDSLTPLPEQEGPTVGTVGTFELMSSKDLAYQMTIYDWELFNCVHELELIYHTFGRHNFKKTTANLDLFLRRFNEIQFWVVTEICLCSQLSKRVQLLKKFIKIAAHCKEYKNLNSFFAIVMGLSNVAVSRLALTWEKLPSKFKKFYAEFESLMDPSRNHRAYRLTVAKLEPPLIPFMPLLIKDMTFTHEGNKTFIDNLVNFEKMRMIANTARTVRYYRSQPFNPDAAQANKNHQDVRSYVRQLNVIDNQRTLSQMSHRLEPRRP
# Sequence of Cytochrome P450 3A4 (Homo sapiens) (P08684 whole entry, looked up): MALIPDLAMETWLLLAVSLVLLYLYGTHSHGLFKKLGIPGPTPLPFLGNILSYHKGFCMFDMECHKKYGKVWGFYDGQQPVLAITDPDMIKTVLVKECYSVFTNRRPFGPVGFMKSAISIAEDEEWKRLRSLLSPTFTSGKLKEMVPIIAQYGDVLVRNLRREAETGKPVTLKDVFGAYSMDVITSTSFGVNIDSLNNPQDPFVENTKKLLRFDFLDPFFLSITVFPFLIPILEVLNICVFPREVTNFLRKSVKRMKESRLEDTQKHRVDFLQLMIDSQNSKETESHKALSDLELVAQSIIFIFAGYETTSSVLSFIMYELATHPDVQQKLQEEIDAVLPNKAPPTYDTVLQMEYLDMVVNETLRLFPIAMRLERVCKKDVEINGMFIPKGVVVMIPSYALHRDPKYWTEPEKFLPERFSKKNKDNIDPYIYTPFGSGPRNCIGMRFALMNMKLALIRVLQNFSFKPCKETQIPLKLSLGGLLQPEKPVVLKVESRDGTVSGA
# Sequence of Tyrosyl-DNA phosphodiesterase 1 (Homo sapiens) (Q9NUW8 whole entry, looked up): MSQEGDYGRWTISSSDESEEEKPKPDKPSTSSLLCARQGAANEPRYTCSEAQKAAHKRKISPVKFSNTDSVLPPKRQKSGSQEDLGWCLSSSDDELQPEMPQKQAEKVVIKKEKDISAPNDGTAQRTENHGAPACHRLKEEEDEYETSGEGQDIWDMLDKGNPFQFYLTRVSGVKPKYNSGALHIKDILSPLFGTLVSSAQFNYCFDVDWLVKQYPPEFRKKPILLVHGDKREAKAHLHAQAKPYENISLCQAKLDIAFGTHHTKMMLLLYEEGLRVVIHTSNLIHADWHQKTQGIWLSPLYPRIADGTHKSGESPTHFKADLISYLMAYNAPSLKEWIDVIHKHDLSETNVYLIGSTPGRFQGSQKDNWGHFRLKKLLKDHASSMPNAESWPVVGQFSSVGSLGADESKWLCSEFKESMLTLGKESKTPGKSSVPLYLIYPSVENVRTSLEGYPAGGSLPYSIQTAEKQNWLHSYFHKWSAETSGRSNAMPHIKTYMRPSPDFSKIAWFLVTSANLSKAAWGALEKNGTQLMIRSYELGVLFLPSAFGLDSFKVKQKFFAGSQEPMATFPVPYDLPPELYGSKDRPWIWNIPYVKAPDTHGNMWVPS
# Sequence of Rap guanine nucleotide exchange factor 3 (Homo sapiens) (O95398 whole entry, looked up): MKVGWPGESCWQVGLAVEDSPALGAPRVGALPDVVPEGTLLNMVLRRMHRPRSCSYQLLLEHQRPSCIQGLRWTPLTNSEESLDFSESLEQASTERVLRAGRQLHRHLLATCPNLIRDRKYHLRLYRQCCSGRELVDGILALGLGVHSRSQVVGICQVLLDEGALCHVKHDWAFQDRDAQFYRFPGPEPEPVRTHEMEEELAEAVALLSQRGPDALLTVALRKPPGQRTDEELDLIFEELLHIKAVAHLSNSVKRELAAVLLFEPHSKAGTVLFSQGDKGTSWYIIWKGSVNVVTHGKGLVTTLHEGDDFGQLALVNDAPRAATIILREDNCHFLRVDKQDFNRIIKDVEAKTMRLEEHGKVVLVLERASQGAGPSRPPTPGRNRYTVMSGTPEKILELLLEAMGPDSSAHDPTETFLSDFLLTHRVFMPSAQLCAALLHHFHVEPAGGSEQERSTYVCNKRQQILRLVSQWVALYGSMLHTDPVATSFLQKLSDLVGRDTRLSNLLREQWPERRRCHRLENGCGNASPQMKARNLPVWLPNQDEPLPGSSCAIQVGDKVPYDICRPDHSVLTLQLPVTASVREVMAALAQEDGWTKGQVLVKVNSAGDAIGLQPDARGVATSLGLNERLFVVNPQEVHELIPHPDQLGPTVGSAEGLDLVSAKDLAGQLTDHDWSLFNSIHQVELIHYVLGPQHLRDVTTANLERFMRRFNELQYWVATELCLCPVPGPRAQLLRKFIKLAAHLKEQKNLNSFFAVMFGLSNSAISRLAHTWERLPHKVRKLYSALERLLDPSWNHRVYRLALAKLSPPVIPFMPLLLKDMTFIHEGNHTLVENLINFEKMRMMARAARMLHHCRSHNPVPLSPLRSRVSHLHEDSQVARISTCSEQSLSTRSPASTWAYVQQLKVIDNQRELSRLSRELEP
# Sequence of N-terminal Xaa-Pro-Lys N-methyltransferase 1 (Homo sapiens) (Q9BV86 whole entry, looked up): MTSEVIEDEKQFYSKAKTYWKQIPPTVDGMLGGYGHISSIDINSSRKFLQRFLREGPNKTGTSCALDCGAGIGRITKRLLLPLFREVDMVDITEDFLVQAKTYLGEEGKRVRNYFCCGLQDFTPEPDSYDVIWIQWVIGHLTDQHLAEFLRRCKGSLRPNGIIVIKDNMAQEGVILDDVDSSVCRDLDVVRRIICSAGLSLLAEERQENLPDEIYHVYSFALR
smiles,measurement,setting,value
O=C(Nc1ccc(C(=O)OCc2cc(=O)n3c4c(sc3n2)CCCC4)cc1)c1cccc(F)c1,Potency,Furin (Homo sapiens),46.9 µM (active)
same,Potency,[1],inactive
same,Potency,[2],inactive
N#C/C(=C\c1ccc(-c2ccc(Cl)c(C(=O)O)c2)o1)c1nc2ccccc2[nH]1,Potency,[3],112 µM (active)
same,Potency,Furin (Homo sapiens),inactive
same,Potency,[1],25.1 µM (active)
same,Potency,[4],inactive
same,Potency,[2],22.4 µM (active)
same,Potency,[5],126 µM (active)
same,Potency,[6],inactive
same,Potency,[7],inactive
same,outcome,[8],inactive
same,"activity change, negative = inhibition",[9],-25.6% [at 12.7 µM] (inactive)
same,outcome,[10],inactive
same,Potency,[11],79.4 µM (active)
CCOC(=O)c1ccc(Nc2nc3ccccc3nc2NS(=O)(=O)c2ccc(Cl)cc2)cc1,Potency,Furin (Homo sapiens),inactive
same,Potency,[1],3.16 µM (active)
same,Potency,[2],3.55 µM (active)
same,Potency,[5],inactive
Cc1oc2c(cc(NS(=O)(=O)c3ccc(Cl)cc3)c3ccccc32)c1C(=O)OCc1ccccc1,Potency,Furin (Homo sapiens),inactive
same,Potency,[1],28.2 µM (active)
same,Potency,[2],39.8 µM (active)
O=c1oc2cc(O)ccc2cc1-c1nc(-c2ccc(Cl)c(Cl)c2)cs1,Potency,Furin (Homo sapiens),inactive
same,Potency,[1],11.2 µM (active)
same,Potency,[4],inactive
same,Potency,[5],inactive
same,Potency,[6],inactive
COC(=O)C1=C(c2ccccc2)c2ccccc2S(=O)(=O)N1CC(=O)Nc1ccccc1C(F)(F)F,Potency,Furin (Homo sapiens),inactive
same,Potency,[1],inactive
same,Potency,[2],inactive
O=C(O)CSc1nc2ccc(NC(=O)COc3ccc(Cl)cc3)cc2s1,Potency,[3],11.2 µM (active)
same,Potency,Furin (Homo sapiens),inactive
same,Potency,[1],31.6 µM (active)
same,Potency,[4],inactive
same,Potency,[2],20 µM (active)
same,Potency,[5],25.1 µM (active)
same,Potency,[12],28.2 µM (active)
same,Potency,[6],inactive
O=C(O)Cn1nnc(-c2ccc(OCc3cccc(C(F)(F)F)c3)cc2)n1,Potency,Furin (Homo sapiens),inactive
same,Potency,[1],25.1 µM (active)
same,Potency,[4],inactive
same,Potency,[12],112 µM (active)
same,Potency,[6],inactive
COC(=O)c1ccc([C@H]2Nc3ccc(S(=O)(=O)Nc4ccc(C)cc4)cc3[C@H]3C=CC[C@H]32)cc1,Potency,Furin (Homo sapiens),inactive
same,Potency,[1],25.1 µM (active)
same,Potency,[4],inactive
same,Potency,[2],17.8 µM (active)
same,Potency,[12],100 µM (active)
same,Potency,[6],inactive
O=C(O)c1ccc(NC(=O)c2cn(-c3ccccc3)nc2-c2ccc(Br)cc2)cc1,Potency,Furin (Homo sapiens),inactive
same,Potency,[1],8.91 µM (active)
same,Potency,[2],6.31 µM (active)
same,Potency,[5],44.7 µM (active)
same,Potency,[12],35.5 µM (active)
COc1ccc(-c2cc(=O)c3c(O)cc(O)c(-c4cc(-c5cc(=O)c6c(O)cc(O)cc6o5)ccc4OC)c3o2)cc1,Potency,[13],inactive
same,"activity change, negative = inhibition",[14],6.01% (inactive)
same,max response,[14]; [17],-20.7%
same,max response,[14]; [18],-15.6%
same,Potency,Furin (Homo sapiens),inactive
same,Potency,[1],25.1 µM (active)
same,Potency,[2],25.1 µM (active)
same,Potency,[5],112 µM (active)
same,Potency,[6],inactive
Cc1csc2nc(COC(=O)c3ccc(NC(=O)c4ccccc4Br)cc3)cc(=O)n12,Potency,Furin (Homo sapiens),59.1 µM (active)
same,Potency,[1],inactive
same,Potency,[2],inactive
Cc1c(Cl)cccc1NS(=O)(=O)c1ccc(NS(=O)(=O)c2ccc3c(c2)OCCO3)cc1,Potency,Furin (Homo sapiens),inactive
same,Potency,[1],44.7 µM (active)
same,Potency,[2],25.1 µM (active)
same,Potency,[5],141 µM (active)
same,Potency,[12],39.8 µM (active)
Cc1c(Cl)cccc1NC(=O)CSc1ncccc1C(=O)Oc1ccccc1Cl,Potency,Furin (Homo sapiens),inactive
same,Potency,[1],inactive
same,Potency,[2],inactive
same,Potency,[6],inactive
Cc1ccc2nc(NS(=O)(=O)c3ccc(Cl)cc3)c(Nc3ccc(C(=O)O)cc3)nc2c1,Potency,Furin (Homo sapiens),inactive
same,Potency,[1],3.55 µM (active)
same,Potency,[2],3.16 µM (active)
same,Potency,[5],141 µM (active)
same,Potency,[12],12.6 µM (active)
CCOC(=O)c1ccc(NC(=O)c2ccc3c(c2)CCN3S(=O)(=O)c2ccc(Cl)cc2)cc1,Potency,Furin (Homo sapiens),inactive
same,Potency,[1],inactive
same,Potency,[2],inactive
O=S(=O)(Nc1ccc(Cl)cc1)c1ccc(NS(=O)(=O)c2ccc3c(c2)OCCO3)cc1,Potency,Furin (Homo sapiens),inactive
same,Potency,[1],44.7 µM (active)
same,Potency,[2],35.5 µM (active)
same,Potency,[12],31.6 µM (active)
O=C(O[C@@H]1Cc2c(O)cc(O)cc2OC1c1ccc(O)c(O)c1)c1cc(O)c(O)c(O)c1 (some centres undefined),Potency,[13],inactive
same,outcome,[15],inactive
same,outcome,[16],inactive
same,"activity change, negative = inhibition",[14],6.43% (inactive)
same,max response,[14]; [17],-10%
same,max response,[14]; [18],-4.33%
same,Potency,Furin (Homo sapiens),inactive
same,Potency,[1],35.5 µM (active)
same,Potency,[4],inactive
same,Potency,[5],25.1 µM (active)
same,Potency,[12],0.708 µM (active)
same,Potency,[6],inactive
